Drawing on PubChem BioAssay (NCI), this text covers growth for four compounds.

The structures appear in SMILES notation. About 83,000 compounds went through this panel and 20% of them were active in at least one assay; those are over-represented in the sample as a whole.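 Treatment: one concentration, 48 hours, 96-well format. Scoring: percent growth, with anything below 10 considered active.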 Unmarked numbers belong to inactive results.

This test relates to HL-60(TB) leukemia. The test can be described thus: NCI-60 one-dose screen, 48 h (100 = growth as untreated, 0 = no growth, -100 = all killed). The following applies: 10 µM unless noted.

As to `O=C1CSC(c2ccccc2Cl)N1c1nnc(Cn2nnc3ccccc32)o1` (centres undefined), the growth was 84.4%. For `Oc1ccc(Cl)cc1Cc1cc(Cl)ccc1O`, the growth was 33.8%. To `Fc1ccc(-c2cn3c(nc4ccccc43)c(-c3ccccc3)n2)cc1` belongs 99.8%. `CCCCC(=O)c1ccco1`: the growth is 103%.
